Results on 16 compounds are retold here after PubChem BioAssay (EPA / NIEHS).

Values joined by “and” are separate entries in the source; they are usually repeats but may differ in a detail not shown here. Identical values can stand only once. Results filed as inconclusive are left out. Some structures have more than one record in an assay (separate samples or runs), and their calls can disagree. Active and inactive are the calls of the source. The calls were made as follows: active = hit-call score of the fitted dose curve at least 0.9, where 1 is the maximum; inconclusive = response in the unintended direction; inactive = score below 0.9.

Assay [1] is described as follows: TOX21_p53_BLA_p5_viability: Viability Assessment in the Tox21 HCT-116 p53 Agonism Beta-lactamase Assay, Phase 5 (AID 2283600). Summed up: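 Decreased CellTiter-Glo luminescence denotes lost viability. Exposure: 16 h at 37C, 5% CO2, with compounds from DMSO stocks diluted 217-fold in wells of 4000 cells.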
Assay [2] has as its target Cellular tumor antigen p53 (Homo sapiens) (UniProt P04637). In words: TOX21_p53_BLA_p4_ratio: Tox21 HCT-116 p53 Agonism Beta-lactamase Assay, Ratio, Phase 4 (AID 2283601). Summed up:
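HCT-116 p53 beta-lactamase reporter cells (4000/well) preincubated 5 h, then compound (217-fold dilution of DMSO stock) for 16 h at 37C. CCF4-AM substrate added 2 h at room temperature; 460/530 nm emission ratio fitted upward versus DMSO.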

The nature of assay [3]: Tanguay_ZF_120hpf_MORT_legacy: (Legacy) Oregon State University Tanguay Lab 120 Hour Post-fertilization zebrafish Assay for Mortality (AID 2283633).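 As to AC50: fitted as increase in binary mortality versus DMSO negative control.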 Summed up:
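Dechorionated Tropical 5D wild-type zebrafish embryos, one per well from 6 hpf, static exposure in 0.64% DMSO at 28C until 120 hpf. Mortality scored as binary by brightfield microscopy at 24 and 120 hpf.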

A short description of assay [4]: Tanguay_ZF_120hpf_YSE_legacy: (Legacy) Oregon State University Tanguay Lab 120 Hour Post-fertilization zebrafish Assay for Yolk Sac Edema (AID 2283634).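 As to AC50: actives raise the incidence of yolk sac edema above the DMSO baseline.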 The essentials:
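Dechorionated Tropical 5D wild-type zebrafish embryos were exposed statically, one per well, from 6 to 120 hpf at 28C in 0.64% DMSO. Yolk sac edema was scored present/absent by brightfield at 120 hpf, and dead embryos were excluded.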

Assay [5] in a line: Tanguay_ZF_120hpf_AXIS_legacy: (Legacy) Oregon State University Tanguay Lab 120 Hour Post-fertilization zebrafish Assay for Body Axis Malformation (AID 2283635).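 As to AC50: potency for an increased fraction of larvae scored with body axis malformation.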 Summed up: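 Dechorionated wild-type Tropical 5D zebrafish embryos, one per well, statically exposed from 6 hpf to 120 hpf at 28C in 0.64% DMSO final. Body axis malformation scored present/absent by brightfield microscopy at 120 hpf; dead embryos excluded.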

Assay [6] is described as follows: Tanguay_ZF_120hpf_EYE_legacy: (Legacy) Oregon State University Tanguay Lab 120 Hour Post-fertilization zebrafish Assay for Eye Malformation (AID 2283636).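 Also: binary presence or absence of eye malformation scored by brightfield in 120 hpf larvae.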 The essentials:
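5D wild-type embryos, pronase-dechorionated at 4 hpf; static exposure 6–120 hpf, 28C, dark; DMSO 0.64% final; 5uM trimethyltin chloride positive control. Binary eye-defect scoring at 120 hpf; dead embryos not scored.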

Assay [7] can be described thus: Tanguay_ZF_120hpf_SNOU_legacy: (Legacy) Oregon State University Tanguay Lab 120 Hour Post-fertilization zebrafish Assay for Snout Malformation (AID 2283637). The essentials:
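Binary brightfield scoring of snout malformation at 120 hpf. Dechorionated 5D wild-type embryos, one per well, static exposure from 6 hpf at 28C, sealed and dark; final DMSO 0.64% (vol/vol), DMSO as baseline; 5uM trimethyltin chloride positive control.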

Assay [8] in a line: Tanguay_ZF_120hpf_JAW_legacy: (Legacy) Oregon State University Tanguay Lab 120 Hour Post-fertilization zebrafish Assay for Jaw Malformation (AID 2283638).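 As to AC50: active means more embryos with jaw malformation than DMSO controls.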 Summed up: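 Dechorionated Tropical 5D wild-type zebrafish embryos, one per well, exposed statically from 6 hpf to 120 hpf at 28C in 0.64% DMSO. Jaw malformation was scored by brightfield microscopy as present or absent. It was not scored in dead embryos.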

Assay [9] is described as follows: Tanguay_ZF_120hpf_OTIC_legacy: (Legacy) Oregon State University Tanguay Lab 120 Hour Post-fertilization zebrafish Assay for Otic Vesicle Malformation (AID 2283639). The essentials:
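Brightfield scoring at 120 hpf, binary present/absent; DMSO negative control, 5uM trimethyltin chloride positive control. Static exposure at 28C, final DMSO 0.64% (vol/vol). Dead embryos not scored for malformation.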

Assay [10] in a line: Tanguay_ZF_120hpf_PE_legacy: (Legacy) Oregon State University Tanguay Lab 120 Hour Post-fertilization zebrafish Assay for Pericardial Edema (AID 2283640).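 As to AC50: potency for increased incidence of pericardial edema versus DMSO baseline.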 The essentials:
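Tropical 5D wild-type zebrafish embryos were statically exposed until 120 hpf at 28C, with 0.64% DMSO final. Pericardial edema was scored by brightfield as present or absent; endpoints were not scored in dead embryos.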

Cellular tumor antigen p53 (Homo sapiens), sequence (P04637 whole entry, looked up): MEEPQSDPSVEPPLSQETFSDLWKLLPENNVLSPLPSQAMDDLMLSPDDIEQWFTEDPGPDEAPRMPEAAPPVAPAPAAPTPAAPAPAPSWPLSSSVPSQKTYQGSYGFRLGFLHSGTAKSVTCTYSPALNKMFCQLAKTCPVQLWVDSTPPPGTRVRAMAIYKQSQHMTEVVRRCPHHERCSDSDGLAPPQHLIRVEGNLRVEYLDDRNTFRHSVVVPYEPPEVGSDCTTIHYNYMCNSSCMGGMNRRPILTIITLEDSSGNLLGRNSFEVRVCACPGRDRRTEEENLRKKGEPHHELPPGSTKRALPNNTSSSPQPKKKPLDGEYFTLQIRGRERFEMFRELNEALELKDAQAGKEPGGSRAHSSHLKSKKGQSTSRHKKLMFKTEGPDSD

Regarding `CCCCCCCCC(=O)O`, the call in [1], in assay [2], in assay [3], in assay [4], in [5] and in [6] was inactive. Besides, the compound was called inactive in assay [7], in [8], in assay [9] and in assay [10].

As for `c1ccc2c(c1)Cc1ccccc1-2`, the compound was called inactive in assay [1], in assay [2], in assay [3], in [4], in assay [5] and in [6]. In addition, the call in [7], in assay [8], in [9] and in [10] was inactive.

As for `c1ccc2cc3c(ccc4ccccc43)cc2c1`, the outcome in assay [1], in assay [2] and in assay [3] was inactive. In addition, the AC50 (in general, the concentration giving half of the maximal activity seen) in assay [4] is 41.6 µM (active); in [5] it was 12.5 µM (active); in [6], 45.6 µM (active); in assay [7] it was 46.5 µM (active); in assay [8], 49.1 µM (active); in assay [9] it was 40.6 µM (active). Besides, the AC50 in [10] is 33.4 µM (active).

Take `OC1CCC(C2CCCCC2)CC1` (stereo not drawn): the call in assay [1], in assay [2], in [3], in assay [4], in [5] and in assay [6] was inactive. Further, the result in assay [7], in assay [8], in [9] and in assay [10] was inactive.

`CCCCCCCCCCCCN1CCCC1=O`: the AC50 in assay [1] was 45.3 µM (active); in assay [3], 27.6 µM (active); in assay [4], 47.3 µM (active); in [8], 46.6 µM (active); in assay [10], 35.8 µM (active). Besides, the result in assay [2], in [5], in assay [6], in [7] and in assay [9] was inactive.

With `CCc1ccc(CCOc2ccc(CC3SC(=O)NC3=O)cc2)nc1` (stereo not drawn), the call in assay [1], in assay [2], in assay [3], in assay [4], in assay [5] and in assay [6] was inactive. In addition, the call in assay [7], in [8], in assay [9] and in assay [10] was inactive.

In the case of `CC(C)(C)CC(C)(C)c1ccc(O)c(-n2nc3ccccc3n2)c1`, the result in [1], in [2], in assay [3], in assay [4], in [5] and in [6] was inactive. For the same compound, the result in [7], in [8], in assay [9] and in [10] was inactive.

For the compound `CC[C@H](c1ccc(O)cc1)[C@@H](CC)c1ccc(O)cc1`, the figures for the AC50 in assay [1] and in assay [2] were 75.7 µM (active) and 60.1 µM (active), respectively. Moreover, the compound was called inactive in assay [1], in assay [2], in [3], in assay [4], in [5] and in assay [6]. In addition, the outcome in [7], in assay [8], in [9] and in assay [10] was inactive.

Take `N#C[C@@H]1CC(F)(F)CN1C(=O)CNC1CC2CCC(C1)N2c1ncccn1` (stereo partly drawn): the outcome in assay [1], in assay [2], in assay [3], in assay [4], in [5] and in [6] was inactive. For the same compound, the compound was called inactive in assay [7], in assay [8] and in assay [9].

Regarding `CCC(C)(C)C1CCC(O)CC1` (stereo not drawn), the compound was called inactive in [1], in [2], in assay [3], in [4], in assay [5] and in [6]. In addition, the result in [7], in [8], in [9] and in assay [10] was inactive.

On to `CC(C)(C)c1ccc(O)c(C(C)(C)C)c1`, for which the values for the AC50 in assay [1] and in [2] were 42.7 µM (active) and 72.4 µM (active), respectively. For the same compound, the call in assay [1], in assay [2], in assay [3], in assay [4], in [5] and in assay [6] was inactive. Besides, the compound was called inactive in assay [7], in assay [8], in [9] and in [10].

On to `O=C1OC2(c3ccccc31)c1cc(Br)c(O)c(Br)c1Oc1c2cc(Br)c(O)c1Br`, for which the outcome in assay [1] was inactive.

As for `NC(=O)N1C(=O)C(C(=O)c2cc(Cl)cs2)c2cc(F)c(Cl)cc21` (stereo not drawn), the call in assay [1], in assay [4], in [5], in assay [6], in assay [7] and in [8] was inactive. The call in [9] and in [10] was inactive. Moreover, the AC50 is 14 µM (active) in assay [2] and 1.44 µM (active) in [3].

In the case of `CC#C[C@]1(O)CC[C@H]2[C@@H]3CCC4=CC(=O)CCC4=C3[C@@H](c3ccc(N(C)C)cc3)C[C@@]21C`, the result in [1], in assay [3], in [6], in assay [7] and in [8] was inactive. Moreover, the AC50 in assay [2] was 65.8 µM (active) and 20.7 µM (active); in assay [4] it was 73.3 µM (active); in [5] it was 82.8 µM (active); in assay [10], 73.3 µM (active).

For the compound `CCCOC(=O)c1ccc(O)cc1`, the call in assay [1], in assay [2], in assay [3] and in assay [6] was inactive. Further, the AC50 was 35 µM (active) in assay [4]; 46.4 µM (active) in [5]; 39.3 µM (active) in [7]; 10 µM (active) in [8]; 40 µM (active) in [9]; 11 µM (active) in [10].

With `CCCCC(CC)COC(=O)CCCCC(=O)OCc1ccccc1` (stereo not drawn), the outcome in assay [1], in assay [2], in assay [3], in assay [4], in assay [5] and in assay [6] was inactive. The compound was classed as inactive in assay [7], in assay [8], in assay [9] and in [10].
